In PubChem BioAssay (NCI):
“And” between values parts separate entries of the source, which are not always exact repeats. Equal entries are not always repeated. The panel holds about 83,000 compounds, 20% with a hit somewhere; the sample as a whole holds those more often.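 48-hour exposure, single concentration, 96-well plates; percent growth endpoint where 0 means no net growth. Active: below 10.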 Values without a mark were called inactive. The source made the active and inactive calls.

These compounds were tested on MDA-MB-468 breast (assay: NCI-60 one-dose screen, 48 h (100 = growth as untreated, 0 = no growth, -100 = all killed)). Conditions: 10 µM unless noted.
`CCOC(=O)N1CCc2c(sc3nc4nc[nH]n4c(=O)c23)C1` was tested, and the growth was 112%. Compound `COc1ccc(-c2nc(SCCC(C)C)nc(N/N=C\c3ccccc3O)c2C#N)cc1` has a growth of 88.6%. For `c1ccc2c(c1)[nH]c1c2cc[n+]2cc3c(cc12)CCCC3`, the growth was -14.5% (active). Compound `COc1ccc2occ(C3=C(c4c[nH]c5ccccc45)C(=O)N(O)C3=O)c2c1` has a growth of 95.1%. `CCN(CC)c1ccc(/C=C2\Oc3ccc(O)c(I)c3C2=O)cc1` gave a growth of 61.6%. For `Oc1ccc(CNNc2ccnc3c(O)cccc23)c2cccnc12`, the growth was 64.3%. In the case of `O=C(/C=C/c1cc(CN2CCOCC2)c(O)c2ncccc12)c1cc(CN2CCOCC2)c(O)c2ncccc12`, the growth is reported as 4.37% (active). In the case of `CCC(=O)Oc1ccc(/C(=C(\C)c2ccccc2)c2ccc(OCCN(CC)CC)cc2)cc1`, the growth is reported as 82.4%. `C/C(=N\Nc1ccccc1)c1ccc(NC2=CC(=O)c3ccccc3C2=O)cc1` showed a growth of 35.7%. `C=C1C(=O)O[C@H]2[C@H]1CC/C(COC(=O)CCCCCCCCC(=O)OC/C1=C/CC[C@@]3(C)O[C@H]3[C@H]3OC(=O)C(=C)[C@@H]3CC1)=C\CC[C@@]1(C)O[C@@H]21` was tested, and the growth was -32.7% (active). `O=C(O)COc1ccc2c(=O)c3sc4c(=O)c5ccccc5c(=O)c4c3c(=O)c2c1` showed a growth of 26.4%. For `CC1(C)NCCC[C@]2(C)[C@H]3CC[C@@H]4[C@H]5[C@H](C(=O)/C=C/c6ccccn6)CC[C@]5(CO)CC[C@@]4(C)[C@]3(C)CC[C@@H]12`, the growth was 5.83% (active). Compound `Cc1nc(-c2ccccc2)cc2c(O)c(C(=O)N/N=C/c3ccc(N(C)C)cc3)[nH]c(=O)c12` has a growth of 77.6%. `CCCCOc1nc2ccc(Cl)cc2cc1/C=C/C(=O)/C=C1/CC(c2cc3cc(Cl)ccc3nc2OCCCC)Nc2ccccc2N1` (stereo unspecified) gave a growth of 103%. Work on `COc1ccc(/C=C/C(=O)c2cccc(NC(=O)CSc3nc4ccccc4c(=O)n3-c3ccccc3)c2)cc1OC` yielded a growth of 108%. For `Cn1c(C#N)ccc1-c1ccc(F)c(NC(=O)c2ccc(F)cc2)c1`, the growth was 35.6%. In the case of `N#Cc1nc(-c2cccc(Br)c2)cc(-c2ccc(Nc3nc(N4CCCCC4)nc(N4CCCCC4)n3)cc2)c1N`, the growth is reported as -26.3% (active). With `CC(=O)c1ccc(NC(=O)CSc2nnc(-c3cc(-c4ccc(Cl)cc4)nc4ccccc34)o2)cc1` the growth was 115%. With `O=C1c2cc3c(cc2-c2c1c1ccc(Cl)cc1c(=O)n2C[C@H](O)[C@@H](O)[C@H](O)CO)OCO3` the growth was -63.4% (active). With `O=C(NNc1nc2cc(F)c(F)cc2n2c(CN3CC4CNCC4C3)ccc12)c1cnccn1` (stereo unspecified) the growth was -4.58% (active). `Cc1c(Cl)c(C)c(Cc2c(C)c(Cl)c(C)c(Cl)c2O)c(O)c1Cl` was tested, and the growth was -8.25% (active). In the case of `Cc1cc2cn3c4ccc(O)cc4[nH]c(=O)c3c2cc1C`, the growth is reported as -28.2% (active). Work on `CCSc1nc(Cl)c(C#N)c(-c2ccc(F)cc2)n1` yielded a growth of 84.2%. Compound `O=C1c2cccc3c(-c4ccc5c(c4)ncn5C4CCCCC4)ccc(c23)C(=O)N1CCO` has a growth of 78.9%. `Cc1nc(-c2ccc(Cl)cc2)ccc1NC(=O)Nc1cccc(C(F)(F)F)c1` gave a growth of 98.5%. In the case of `N=C(N)N1CCc2ccccc2C1`, the growth is reported as 41% and 107%. Work on `O=S1(=O)OC(c2ccc(O)c(Cl)c2)(c2ccc(O)c(Cl)c2)c2ccccc21` yielded a growth of 114%. In the case of `CNc1ccc(NC)c2c1C(=O)c1ccccc1C2=O`, the growth is reported as -7.38% (active). For `CC1Cc2c(Cl)ncnc2N(C)c2ccc(Cl)cc21` (stereo unspecified), the growth was -35.8% (active). Work on `O=C(CSc1nc2ccccc2[nH]1)NCc1ccccc1` yielded a growth of 101%. `CCOCCc1c(O)nc(SC)[nH]c1=O` showed a growth of 82.5%. In the case of `Cc1c([C@H](C(Cl)Cl)[C@H](O)[C@H]2C[C@H](C)C(=O)O2)ccc2c1C(=O)[C@H]1[C@H]2C[C@@H](Br)[C@@]23O[C@@H](CO[C@H]2O)CC13C` (stereo partly specified), the growth is reported as 17.5%. `C#CCOc1ccc(/C=N\Nc2nc(-c3ccc(C)cc3)cs2)cc1OC` was tested, and the growth was 70.7%. `O=C1CCCN1C1CCN(Cc2cc3ccccc3[nH]c2=O)c2ccccc21` (stereo unspecified) was tested, and the growth was 83.5%. `C[n+]1c(/C=C/c2c[nH]c3ccccc23)ccc2ccccc21` showed a growth of 23%. Compound `CC(=O)NNC(=S)N/C=C/c1c(C)ccc([N+](=O)[O-])c1[N+](=O)[O-]` has a growth of 98.8%.
